Values without a mark were called inactive. Records with an inconclusive call do not appear. The source made the active and inactive calls. Unless noted, calls follow the shape of the dose curve; as a rule, active = well fitted curve in the direction sought with a large enough effect in the repeat runs; inconclusive = weak or mixed curves; inactive = no such curve, though single readings can be large; an effect the other way counts as inactive or inconclusive.

Experiment [1] is described as follows: qHTS assay to identify small molecule antagonists of the androgen receptor (AR) signaling pathway using the MDA cell line in the presence of 0.5 nM R1881 - cell viability counter screen (AID 1259242). Also: nearly all actives have a fitted effect of over 45% in size. Put shortly:
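Counter screen for cytotoxicity run in the same wells as the AR antagonist reporter screen: MDA-kb2 cells were treated 16 hr with test compounds and 0.5 nM R1881, then live-cell protease activity was measured by fluorescence.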

Experiment [2] addresses Estrogen receptor (Homo sapiens) (UniProt P03372). The experiment is described as follows: qHTS assay to identify small molecule antagonists of the estrogen receptor alpha (ER-alpha) signaling pathway using the BG1 cell line in the presence of 0.1 nM 17-beta-estradiol (AID 1259244). Also: nearly all actives have a fitted effect of over 50% in size. Put shortly:
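Cells: VM7Luc4E2, endogenous ER-alpha, 4x ERE-luc stable. Pre-culture 5 d, phenol red-free, charcoal-stripped FBS. Plated 24 h, compound + E2 0.1 nM final, 22 h 37C/5% CO2. Readout ONE-Glo luminescence.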

Experiment [3] can be described thus: qHTS assay to identify small molecule HDAC inhibitors (AID 1259364). Also: top concentration of the series differs between compounds; nearly all actives have a fitted effect of over 45% in size. In a few lines:
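Luminescence from a cell-permeant luminogenic class I/II HDAC substrate reports endogenous deacetylase activity in intact HCT-116 cells treated with compounds for 2 h.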
(In general: qHTS replaces the single test concentration by a dilution series.)

Experiment [4] is described as follows: qHTS assay to identify small molecule agonists of the sonic hedgehog signaling (Shh) pathway - cell viability counter screen (AID 1259366). Also: nearly all actives have a fitted effect of over 50% in size. Put shortly:
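Fluorescence from CellTiter-Fluor reports live cells in this counter screen. NIH/3T3-derived Gli1-Luc reporter cells receive test compounds for 24hr at 37C; reagent goes in at 23hr.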

Experiment [5] in a line: qHTS assay to identify small molecule antagonists of the sonic hedgehog signaling (Shh) pathway - cell viability counter screen (AID 1259367). Also: nearly all actives have a fitted effect of over 55% in size. Put shortly:
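NIH/3T3-derived Gli1-Luc reporter cells (2,000 per well) rested 4 hr at 37 C, then received DMSO compounds plus conditioned medium. After 23 hr of treatment, CellTiter-Fluor was added for 1 hr at 37C and fluorescence read.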

Experiment [6] is described as follows: qHTS assay to identify small molecule agonists of the sonic hedgehog signaling (Shh) pathway (AID 1259368; calls by dose curve;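 also: NIH/3T3-derived 3T3Gli1-Luc cells carrying a stable Gli1-driven firefly luciferase reporter; series mostly up to about 92 µM; nearly all actives have a fitted effect of over 15% in size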). In a few lines: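 3T3Gli1-Luc (NIH/3T3 clone, stable Gli1-Luc); 4 hr pre-incubation, then cpd in DMSO 24 hr, 37 C/5% CO2; luciferase reagent 30 min RT; luminescence.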
The target of experiment [7] is Estrogen receptor beta (Homo sapiens) (UniProt Q92731). The experiment is described as follows: qHTS assay to identify small molecule agonists of the estrogen receptor beta (ER-beta) signaling pathway (AID 1259377; active = well fitted activation curve with a large enough effect in the signal ratio in the repeat runs, not every such curve was filed as active; the % refers to the signal ratio). In a few lines: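 Screening used GripTite ER-beta-UAS-bla cells held in 2% charcoal-stripped FBS medium. After overnight (16 hr) compound incubation at 37C, beta-lactamase activity was detected with a FRET substrate by fluorescence.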
Sequence of Estrogen receptor beta (Homo sapiens) (Q92731 whole entry, looked up): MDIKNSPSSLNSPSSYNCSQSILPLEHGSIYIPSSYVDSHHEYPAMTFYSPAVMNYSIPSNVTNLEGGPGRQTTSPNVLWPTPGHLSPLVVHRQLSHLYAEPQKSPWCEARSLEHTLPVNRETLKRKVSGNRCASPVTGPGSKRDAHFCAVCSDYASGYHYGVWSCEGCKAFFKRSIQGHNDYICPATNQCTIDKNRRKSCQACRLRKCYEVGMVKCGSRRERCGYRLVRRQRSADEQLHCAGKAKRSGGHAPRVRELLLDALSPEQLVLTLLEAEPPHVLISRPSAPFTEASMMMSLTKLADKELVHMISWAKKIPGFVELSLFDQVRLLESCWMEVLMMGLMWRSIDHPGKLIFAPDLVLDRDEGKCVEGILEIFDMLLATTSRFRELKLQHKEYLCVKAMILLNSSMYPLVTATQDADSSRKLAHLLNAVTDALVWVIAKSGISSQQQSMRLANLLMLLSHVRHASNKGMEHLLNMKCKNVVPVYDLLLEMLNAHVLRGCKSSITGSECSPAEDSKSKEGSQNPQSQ

The target is the same in experiment [8]. The experiment is described as follows: qHTS assay to identify small molecule antagonists of the estrogen receptor beta (ER-beta) signaling pathway (AID 1259378; active = well fitted inhibition curve with a large enough effect in the signal ratio in the repeat runs, not every such curve was filed as active; the % refers to the signal ratio; also: potency is read from the fitted curve at half-maximal effect). Put shortly:
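ER-beta-UAS-bla HEK293T (GripTite) cells in 2% charcoal-stripped FBS medium were preincubated 6 hr at 37C, dosed with compound, then stimulated with 1 nM E2 (final) for 16 hr; beta-lactamase reporter read by B/G FRET fluorescence after 2 hr substrate loading.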

Experiment [9] in a line: qHTS assay to identify small molecule agonists of the androgen receptor (AR) signaling pathway in the presence of an antagonist - cell viability counter screen (AID 1259379). Also: nearly all actives have a fitted effect of over 25% in size. Also: potency is read from the fitted curve at half-maximal effect.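 As to activity change, negative = cytotoxicity: MDA-kb2 human breast cancer cells carrying an MMTV luciferase reporter; series mostly up to about 92 µM.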 In a few lines: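 Cells: MDA-kb2 (MMTV-luc, AR and GR elements), 3,000/well, 5 hr settle. Added: nilutamide 3.0uM final, then compounds (15 conc.). Incubation: 16 hr, 37C, no CO2. Read-out: CellTiter-Fluor, 1 hr, fluorescence.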

Experiment [10] is described as follows: qHTS assay to identify small molecule agonists of the estrogen receptor beta (ER-beta) signaling pathway - cell viability counter screen (AID 1259380). Also: nearly all actives have a fitted effect of over 30% in size. Also: potency is read from the fitted curve at half-maximal effect. Put shortly: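 HEK293T ER-beta-UAS-bla; 2% CS-FBS; 6 hr pre-plate, 16 hr cpd at 37C/5% CO2; LiveBLAzer read first, then CellTiter-Glo 30 min RT, luminescence.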
The nature of experiment [11]: qHTS assay to identify small molecule antagonists of the estrogen receptor beta (ER-beta) signaling pathway - cell viability counter screen (AID 1259382). Also: series mostly up to about 92 µM; nearly all actives have a fitted effect of over 55% in size. Put shortly: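 Cells: ER-beta-UAS-bla HEK293T, 2,000/well, 2% CS-FBS, 6 hr settle. Cpd + E2 (1nM final), 16 hr, 37C/5% CO2. Bla FRET substrate 2 hr RT, then CellTiter-Glo 30 min RT, luminescence.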
Experiment [12] deals with Estrogen receptor (Homo sapiens) (UniProt P03372). The experiment is described as follows: qHTS assay to identify small molecule agonists of the estrogen receptor alpha (ER-alpha) signaling pathway in the presence of an antagonist (AID 1259383; calls by dose curve; also: top concentration of the series differs between compounds; nearly all actives have a fitted effect of over 15% in size). In a few lines: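 VM7Luc4E2, endog. ER-alpha + 4×ERE-luc; charcoal-stripped FBS, phenol red-free, 5 d; 24hr plating; +10.0nM ICI-182,780 (final); cpds 15 conc, 22hr, 37C/5% CO2; ONE-Glo luminescence.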
Sequence of Estrogen receptor (Homo sapiens) (P03372 whole entry, looked up): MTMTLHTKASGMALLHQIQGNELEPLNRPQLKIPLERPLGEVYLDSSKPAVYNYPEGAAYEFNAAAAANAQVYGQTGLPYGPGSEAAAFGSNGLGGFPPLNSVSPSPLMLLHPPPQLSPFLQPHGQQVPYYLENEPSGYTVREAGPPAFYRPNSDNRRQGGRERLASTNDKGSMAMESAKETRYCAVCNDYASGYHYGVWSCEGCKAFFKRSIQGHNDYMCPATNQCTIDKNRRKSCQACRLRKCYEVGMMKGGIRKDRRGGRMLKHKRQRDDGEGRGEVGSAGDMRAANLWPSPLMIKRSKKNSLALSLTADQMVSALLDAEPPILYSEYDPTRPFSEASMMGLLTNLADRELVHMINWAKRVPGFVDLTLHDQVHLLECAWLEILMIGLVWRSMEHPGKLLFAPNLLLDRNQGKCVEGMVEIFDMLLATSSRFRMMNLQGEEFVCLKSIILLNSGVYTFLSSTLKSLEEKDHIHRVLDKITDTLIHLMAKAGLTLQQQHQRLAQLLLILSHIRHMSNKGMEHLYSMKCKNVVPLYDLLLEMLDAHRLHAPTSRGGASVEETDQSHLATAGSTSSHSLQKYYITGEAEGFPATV

Experiment [13] is described as follows: qHTS assay to identify small molecule agonists or antagonists of the thyroid stimulating hormone receptor (TSHR) signaling pathway - wild type cell line counter screen (AID 1259384; calls by dose curve). Put shortly: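 Wild-type HEK293 cells were plated 18 h at 37 C/5% CO2, pin-dosed with compound plus Ro20-1724 medium, held 30 min at room temperature, then given cAMP-d2 and anti-cAMP-cryptate; fluorescence was read after 1 h. Fifteen concentrations, triplicate.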

Experiment [14] concerns the target Thyrotropin receptor (Homo sapiens) (UniProt P16473). The experiment is described as follows: qHTS assay to identify small molecule antagonists of the thyroid stimulating hormone receptor (TSHR) signaling pathway (AID 1259385; calls by dose curve; also: nearly all actives have a fitted effect of over 20% in size). In a few lines: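 TSHR-HEK293 cells were plated and held 18 h at 37C/5% CO2, then given compound plus Ro20-1724 and stimulated with TSH at 1.5 ng/mL final. After 30 min at room temperature, cAMP was detected with cAMP-d2/anti-cAMP-cryptate (1 h) by fluorescence.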

A short description of experiment [15]: qHTS assay to identify small molecule agonists of the estrogen receptor alpha (ER-alpha) signaling pathway in the presence of an antagonist - cell viability counter screen (AID 1259386).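 Also: series mostly up to about 92 µM; cells exposed to compounds for 22 h at 37 °C before the viability read; nearly all actives have a fitted effect of over 30% in size.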 In a few lines: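 VM7Luc4E2, stripped-serum pre-culture 5 d; 24hr plating; +ICI-182,780 10.0nM final; cpds 15 conc, 22hr, 37C/5% CO2; CellTiter-Fluor added at 21hr, fluorescence 1hr later.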

Experiment [16] can be described thus: qHTS assay to identify small molecule antagonists of the sonic hedgehog signaling (Shh) pathway (AID 1259369; calls by dose curve; also: nearly all actives have a fitted effect of over 45% in size). Put shortly:
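3T3Gli1-Luc, conditioned-medium-stimulated, 24hr cpd, 37C/5% CO2; Gli1-driven firefly Luc luminescence after 30min RT with luciferase reagent. Cells plated 4hr before cpd.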

Experiment [17] is described as follows: qHTS assay to identify small molecule HDAC inhibitors - cell viability counter screen (AID 1259365). Also: series mostly up to about 92 µM; nearly all actives have a fitted effect of over 50% in size. In a few lines: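 To flag cytotoxic hits, 1,500 wild-type HCT-116 cells per well, plated the day before, receive test compounds for 2hr at 37 C before CellTiter-Glo reagent and a luminescence read.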
Experiment [18] can be described thus: qHTS assay to identify small molecule phospholipidosis (PLD) inducers (AID 1259344; active = well fitted curve in the direction sought with a large enough effect; an effect the other way counts as inactive or inconclusive). In a few lines:
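HepG2 cells on collagen I, attached 4 h at 37 C, were co-treated with compound and LipidTOX Red dye for 24 h at 37 C, then fixed with paraformaldehyde plus Hoechst 33342 and imaged by high-content microscopy for phospholipid accumulation.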
% is scaled to controls: 0 for no effect and ±100 for the full control effect.

Sequence of Thyrotropin receptor (Homo sapiens) (P16473 whole entry, looked up): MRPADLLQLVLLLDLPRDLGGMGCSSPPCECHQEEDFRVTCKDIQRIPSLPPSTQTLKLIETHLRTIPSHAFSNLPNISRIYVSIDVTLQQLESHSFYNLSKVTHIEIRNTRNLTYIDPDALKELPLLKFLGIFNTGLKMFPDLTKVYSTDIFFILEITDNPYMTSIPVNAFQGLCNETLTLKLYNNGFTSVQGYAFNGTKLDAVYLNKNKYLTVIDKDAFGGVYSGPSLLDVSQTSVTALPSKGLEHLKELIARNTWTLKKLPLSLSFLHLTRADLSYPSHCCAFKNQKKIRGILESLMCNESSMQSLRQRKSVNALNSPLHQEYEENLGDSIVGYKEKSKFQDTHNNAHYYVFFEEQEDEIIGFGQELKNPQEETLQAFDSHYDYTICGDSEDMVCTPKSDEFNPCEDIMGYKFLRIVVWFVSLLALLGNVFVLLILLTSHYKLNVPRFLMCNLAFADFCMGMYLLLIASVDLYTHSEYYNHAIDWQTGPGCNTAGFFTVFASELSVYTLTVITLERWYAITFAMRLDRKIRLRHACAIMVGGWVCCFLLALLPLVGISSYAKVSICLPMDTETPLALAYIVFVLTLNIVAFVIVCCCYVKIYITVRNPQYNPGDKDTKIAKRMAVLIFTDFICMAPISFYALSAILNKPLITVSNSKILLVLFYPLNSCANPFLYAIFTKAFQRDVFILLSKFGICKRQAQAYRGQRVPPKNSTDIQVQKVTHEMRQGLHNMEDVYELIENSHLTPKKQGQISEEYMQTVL

Consider `C=CC(=C)CC/C=C(\C)CCC=C(C)C`, for which the viability change, negative = cytotoxic in experiment [1] was 2.29% [at 19 µM]; in experiment [4] it was -6.51% [at 19 µM]; in experiment [5], -4.46% [at 19 µM]. The values for the activity change, negative = inhibition in [2], in experiment [3] and in experiment [14] were 3.24% [at 19 µM], 8.2% [at 19 µM] and 0.374% [at 19 µM], respectively. In addition, the activity change in [6] was 0.047% [at 18.9 µM, hits give high values]. The activation was 1.85% [at 19 µM] in experiment [7] and 1.51% [at 19 µM] in experiment [12]. In [8], the activity, negative = inhibition is -20.6% [at 19 µM]. Moreover, the activity change, negative = cytotoxicity is 1.35% [at 19 µM] in experiment [9], -10.3% [at 19 µM] in experiment [10], -3.14% [at 19 µM] in experiment [11] and -2.45% [at 19 µM] in [15]. The cAMP activity change in experiment [13] is 3.85% [at 18.9 µM].
`Cc1cc(=O)[nH]c(=O)[nH]1`: the Potency entry in [1], in experiment [2], in experiment [3], in experiment [4], in experiment [5] and in experiment [6] was “inactive” in each case. Besides, the Potency result in experiment [16], in [7], in experiment [8], in experiment [9], in [10] and in experiment [11] was “inactive” throughout. Moreover, the Potency result in experiment [12], in experiment [14] and in experiment [15] was “inactive” throughout. Also, the result in experiment [13] was inactive.
With `CCCC(CC)CCCCCCCN` (centres undefined), the Potency entry in experiment [1], in [2], in experiment [3], in experiment [4], in experiment [5] and in experiment [6] was “inactive” each time. For the same compound, the Potency result in [11], in experiment [14] and in experiment [15] was “inactive” throughout. Moreover, the Potency in experiment [9] was 62.6 µM (active). The result in experiment [13] was inactive.
As for `Clc1ccc(C(c2ccccc2Cl)C(Cl)Cl)cc1` (centres undefined), the Potency entry in [1], in experiment [3], in experiment [17], in experiment [4], in experiment [5] and in [6] was “inactive” throughout. The Potency entry in experiment [16], in [7], in experiment [9], in experiment [14] and in experiment [15] was “inactive” throughout. Besides, the Potency is 19.3 µM (active) in experiment [8] and 48.6 µM (active) in experiment [10]. Moreover, the compound was classed as inactive in experiment [13].
Turning to `Nc1ncnc2c1ncn2[C@@H]1O[C@H](COP(=O)(O)O)[C@@H](O)[C@H]1O`, the Potency entry in experiment [1], in experiment [18], in experiment [3], in experiment [4], in experiment [6] and in [16] was “inactive” in each case. Further, the Potency entry in experiment [7], in experiment [9], in experiment [11] and in experiment [14] was “inactive” each time. The Potency in [10] is 26.6 µM (active). In experiment [13], the outcome was inactive.
In the case of `Cn1cnc2ncnc(N)c21`, the Potency entry in [1], in experiment [2], in [3], in experiment [4], in experiment [5] and in experiment [6] was “inactive” each time. Further, the Potency entry in experiment [16], in experiment [7], in experiment [8], in [9], in [10] and in [11] was “inactive” throughout. Further, the Potency result in experiment [12], in experiment [14] and in [15] was “inactive” in each case. In addition, the call in [13] was inactive.
Regarding `NCCCC(O)(P(=O)(O)O)P(=O)(O)O`, the Potency entry in [1], in [18], in experiment [3], in experiment [17], in experiment [4] and in [5] was “inactive” throughout. Besides, the Potency entry in [6], in [16], in [9], in [10], in experiment [14] and in experiment [15] was “inactive” each time. Also, the result in experiment [13] was inactive.
Take `CCCCCCCC/C=C\CCCCCCCC(=O)NCc1ccc(O)c(OC)c1`: the Potency result in [1], in [18], in experiment [3], in experiment [17], in experiment [4] and in experiment [5] was “inactive” throughout. Moreover, the Potency entry in experiment [6], in [16], in experiment [9] and in [15] was “inactive” in each case.
`CN(C)CCN1CCOCC1`: the Potency entry in experiment [1], in experiment [2], in experiment [3], in experiment [4], in [5] and in [6] was “inactive” in each case. The Potency result in experiment [16], in experiment [7], in experiment [8], in [9], in experiment [10] and in experiment [11] was “inactive” throughout. Moreover, the Potency result in [14] and in experiment [15] was “inactive” throughout. For the same compound, the outcome in experiment [13] was inactive.
Take `CC(=O)Nc1ccc(O)cc1`: the Potency result in experiment [1], in [18], in [3], in experiment [17], in experiment [4] and in experiment [5] was “inactive” throughout. Further, the Potency result in experiment [6], in experiment [16], in experiment [9], in experiment [10], in [11] and in experiment [15] was “inactive” throughout.
`OCCN1CN(CCO)CN(CCO)C1`: the Potency result in experiment [1], in experiment [2], in [3], in experiment [4], in [6] and in experiment [9] was “inactive” throughout. In addition, the Potency entry in [10], in experiment [14] and in experiment [15] was “inactive” throughout. The call in experiment [13] was inactive.
As to `Clc1ccccc1CN1CCc2sccc2C1`, the Potency entry in experiment [1], in experiment [18], in [3], in experiment [17], in experiment [4] and in [5] was “inactive” throughout. Further, the Potency entry in [6], in experiment [16], in experiment [9] and in experiment [15] was “inactive” in each case.
